Compound activity: PubChem, National Center for Advancing Translational Sciences (NCATS)
This is a sample that favours compounds with a hit; in the whole collection about 1.1% have one here.
PI4K2A inh: PI4K2A (human) kinase inhibition; 420,000 tested, 0.13% active; purified PI4K2A, ADP-Glo luminescence, 1 h; hits give low values; activity change, negative = inhibition, % at 76.9 µM; in the data active = activity change below about -50%; inconclusive = mostly about -30% to -49%;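 also: -100% = wells without enzyme as full effect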
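In this quantitative HTS, ADP production by PI4K2A was quantified luminescently after 1 h at ambient temperature; 100 microM adenosine served as plate-quality control.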
TrxR1 inh: rat TrxR1 inhibition; Potency, µM (doses to about 114 µM), for inactives: top-dose activity change, negative = inhibition, actives largely listed as inhibitors; 390,000 tested, 1% active; recombinant rTrxR1, NADPH fluorescence consumption, selenite substrate; O89049; AID 588453; also: potency is read from the fitted curve at half-maximal effect; nearly all actives have a fitted effect of over 65% in size
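Rat TrxR1 (90 nM in the dispensed reagent) was pre-reduced with 400 uM NADPH for 5 min at room temperature, then incubated with compound for 15 min. After 400 uM selenite was added, NADPH fluorescence (Ex 340/Em 450 nm) was followed for 8 min.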
TrxR1 substrate: is turned over as a substrate by rat TrxR1. AID 588456. Potency, µM (doses to about 114 µM), inactives show at the highest dose activity change, negative = substrate turnover. 390,000 tested, 0.01% active. purified TrxR1 substrate turnover, NADPH consumption readout. O89049; also: potency is read from the fitted curve at half-maximal effect; nearly all actives have a fitted effect of over 50% in size
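Rat TrxR1, dispensed at 90 nM, was prereduced with 400 uM NADPH (final) for 5 min at ~22 deg C, then incubated with compound 15 min before 400 uM selenite. A first-read NADPH fluorescence drop versus no-compound background flagged substrates.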
GALK inh: galactokinase (human) inhibition; Potency, µM (top dose mostly 57.5 µM), for the others: at the highest dose activity change, negative = inhibition, usual class: inhibitors; 270,000 tested, 0.007% active; Purified GALK, Kinase-Glo residual ATP luminescence; P51570; also: potency is read from the fitted curve at half-maximal effect
Target sequence (P51570 whole entry, looked up): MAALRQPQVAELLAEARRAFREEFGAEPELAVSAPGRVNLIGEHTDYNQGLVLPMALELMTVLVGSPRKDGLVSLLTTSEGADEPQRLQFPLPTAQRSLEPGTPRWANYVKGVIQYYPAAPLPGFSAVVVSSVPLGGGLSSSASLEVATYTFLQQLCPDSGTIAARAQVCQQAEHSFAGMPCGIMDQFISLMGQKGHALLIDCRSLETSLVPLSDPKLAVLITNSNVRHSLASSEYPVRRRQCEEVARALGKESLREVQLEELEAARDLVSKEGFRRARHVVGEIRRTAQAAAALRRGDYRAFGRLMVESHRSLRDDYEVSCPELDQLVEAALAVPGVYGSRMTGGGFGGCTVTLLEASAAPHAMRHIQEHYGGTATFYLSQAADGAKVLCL
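Compounds were pin-transferred into ATP buffer (35 uM final), then GALK plus galactose (5 nM, 100 uM final) was added. After 1 h at room temperature, Kinase-Glo Plus was added and luminescence read after 10 min.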
The depositor's hits bear a star; i = inactive; ? = inconclusive; nt = no result given; [ ] = another dose, or the depositor's remark. Unless noted, calls follow the shape of the dose curve; as a rule, active = well fitted curve in the direction sought with a large enough effect; inconclusive = small, poorly fitted or top-dose-only effect, or another doubt; inactive = no such curve, though single readings can be large; an effect the other way counts as inactive or inconclusive. Unless noted, % is scaled to controls: 0 for no effect and ±100 for the full control effect.

SMILES | PI4K2A inh | TrxR1 inh | TrxR1 substrate | GALK inh
Cc1ccc(/C=C/C(=O)N2CCN(Cc3ccccc3)CC2)o1 | -1 | 45µM* | -9% | -1%
c1coc(C2=Nc3cccc4cccc(c34)N2)c1 | ? | 35µM* | -7% | -2%
O=C1C(Cl)=C(N2CCN(c3ccccc3[N+](=O)[O-])CC2)C(=O)c2ccccc21 | ? | 0.79µM* | 11% | 0%
COc1cc2ccccc2cc1C(=O)OCC(=O)c1c(N)n(C)c(=O)n(C)c1=O | -3 | -6% | 50% | nt
Cc1ccc2ccc(Cl)cc2n1 | -3 | nt | nt | nt
CCOC(=O)/C=C/C(=O)Nc1nccs1 | -4 | 50µM* | -3% | 0%
CCCSc1nc(NCc2ccco2)c2c3c(sc2n1)COC(C)(C)C3 | -5 | 45µM* | -10% | 0%
Cc1cc(C)c2[nH]c(=O)c(C(c3nnnn3CC3CCCO3)N3CCC(C)CC3)cc2c1 (stereo not given) | -4 | 20µM* | 7%[57.1 µM] | -2%
CC(C)(C)NCC(O)COc1ccccc1OCC1CCCO1 (stereo not given) | 0 | nt | nt | nt
COc1cc2nc(N3CCOCC3)nc(NC3CCN(C)CC3)c2cc1OC | nt | -2% | 190% | nt
Cc1oc2c(c1C(=O)c1ccc(Cl)cc1)C(=O)C(=O)c1ccccc1-2 | -9 | 2% | 79µM* | -1%
CC(C)C1NC2(C(=O)c3ccccc3C2=O)C2C(=O)N(c3ccc(F)cc3)C(=O)C12 (stereo not given) | -22 | 45µM* | 5% | 0%
Cc1occc1C(=O)NCc1ccccc1F | 6 | 10µM* | 9% | -1%
COc1ccc(/C=C/C(=O)Nc2nc(-c3cccs3)ns2)cc1OC | -1 | 36% | 14% | nt
COc1ccccc1CNC(=O)c1ccoc1C | -1 | ? | -2% | 3%
Cc1ccc2nccnc2c1 | nt | ? | -11% | nt
Cn1ccnc1C(O)c1cc(C(C)(C)C)c(O)c(C(C)(C)C)c1 (stereo not given) | 5 | 32µM* | 1% | 2%
COc1ccccc1N=c1oc2cc(O)ccc2cc1C(=O)NCC1CCCO1 (stereo not given) | -11 | 23% | 189% | 2%
CCOC(=O)c1c(C)oc2c1c1c(c3ccccc32)OCN(Cc2cccnc2)C1 | -2 | 1.4µM* | 2% | 0%
Cc1ccc(-c2nc3ccccc3s2)cc1NC(=S)NC(=O)/C=C/c1ccco1 | -1 | -51% | 19%[57.1 µM] | -1%
O=C(O)/C=C/C(=O)Nc1ccccc1SC(F)(F)F | -4 | 35µM* | 1% | -2%
O=C(Cc1ccc(OCCC2CCCCC2)cc1)NO | nt | -14% | -11% | nt
CCOC(=O)C1=C(c2ccc(OC)cc2)OC(N)=C(C#N)C1c1cccnc1 (stereo not given) | -1 | 79µM* | -7% | 1%
CC(Cl)C(=O)NC(=O)NC12CC3CC(CC(C3)C1)C2 (stereo not given) | 1 | -16% | -7% | 1%
CCOC(=O)c1ccc(NC(=O)CC2Sc3ncnn3C2=O)cc1 (stereo not given) | -5 | 1.8µM* | 11% | -2%
SMILES | PI4K2A inh | TrxR1 inh | TrxR1 substrate | GALK inh
COCCn1c(SCC(=O)Nc2cccc(C)c2C)nc2c(oc3ccccc32)c1=O | -66* | 18% | 5% | nt
Cc1ccc(S(=O)(=O)c2nc(-c3cccs3)oc2SC(C)C)cc1 | -2 | 17% | 10% | nt
O=C(NC(NNc1ccc([N+](=O)[O-])cc1)(C(F)(F)F)C(F)(F)F)c1ccccc1Cl | -1 | 3.2µM* | -22% | -2%
Cc1onc(-c2ccccc2Cl)c1C(=O)NCc1ccco1 | ? | 50µM* | 3% | 7%
COC(=O)CSc1nnc([C@H](Cc2ccccc2)NC(=O)OC(C)(C)C)o1 | 3 | -3% | 0% | 4%
CCOc1cc(/C=C2\C(=O)N(Cc3ccc(C)cc3)C(C)=C2C(=O)OC)ccc1O | -13 | 28µM* | -1%[57.1 µM] | nt
NS(=O)(=O)Nc1c(Br)cc(Br)c2cccnc12 | nt | 28µM* | 9%[0.457 µM] | nt
Cc1nc(-c2ccc(C(=O)N3CCOCC3)cc2)cs1 | -17 | 19% | 10%[57.1 µM] | 8%
CC(=NCc1ccco1)c1c(C)[nH]n(-c2nc3ccccc3s2)c1=O | -27 | -4%[57.1 µM] | 62%[57.1 µM] | 1%
N#Cc1c(-c2ccc(Br)cc2)nc2n(c1=O)CCCS2 | -2 | -4% | -7% | 1%
O=C1C=CC2=C3c4cc(O)c(O)cc4CC3(O)COC2=C1O (stereo not given) | ? | 16µM* | 3% | nt
CC(C)(C)n1ncc2c(=O)n(Cc3ccc(C#N)cc3)cnc21 | nt | -2% | 0% | nt
CCN1C=CC(=C2C(=O)c3ccccc3C2=O)C=C1 | -52* | -14% | -13% | 5%
Cc1ccc(C(=O)N2CCc3cc(CNS(=O)(=O)c4cccs4)ccc32)cc1 | -2 | 25%[57.1 µM] | 5%[57.1 µM] | nt
C=CCn1c(Sc2ncc([N+](=O)[O-])s2)n[nH]c1=O | -5 | 0.32µM* | 12%[57.1 µM] | 0%
COCCOC(=O)C1=C(C)N=C2SCCC(=O)N2C1c1ccc(OCc2ccccc2)c(OC)c1 (stereo not given) | 0 | 21% | 4% | nt
CSc1oc(-c2ccccc2)nc1S(=O)(=O)c1ccc(F)cc1 | -7 | 8%[57.1 µM] | 2%[57.1 µM] | 7%
CC(=O)c1cccc(-n2c(CCC(=O)O)ccc2-c2ccccc2)c1 | 5 | 50µM* | 2% | nt
O=C1NC2c3c(I)sc(I)c3C(=O)C2O1 (stereo not given) | 22 | 2.5µM* | -2% | nt
COc1ccc2c(c1)CCc1cc(C(=O)O)sc1-2 | -7 | 45µM* | i | -2%
O=C(Oc1ccc2c(=O)c(Cl)coc2c1)c1cccnc1 | -2 | 13µM* | 7%[57.1 µM] | 0%
CC1=C(C#N)C(=O)NC(=O)/C1=C/c1ccc(-c2ccc(S(N)(=O)=O)cc2)o1 | -13 | 8.9µM* | 3% | -2%
Cc1ccc2[nH]c(=O)c(CN(Cc3cccnc3)Cc3nnnn3CCN3CCOCC3)cc2c1 | -17 | 11µM* | 10% | -6%
C/C=C\C(=O)Nc1cccc(C2=NOC3(C2)C[C@@H](C(N)=O)N(C(=O)C2(C)CC2)C3)c1 (stereo not given in full) | 8 | 12%[57.1 µM] | 6%[57.1 µM] | -3%
COc1cccc(-n2cc(C(=O)Nc3ccccc3C(N)=O)c3ccccc3c2=O)c1 | -1 | 16% | 2% | nt
COc1ccc(C(=O)NC(=S)Nc2ccc(S(=O)(=O)Nc3cc(OC)nc(OC)n3)cc2)cc1 | 3 | 56µM* | -3% | 6%
Cc1ccc(C(=O)N/C(=C/c2ccco2)C(=O)Nc2cccc(C)c2)cc1 | 2 | -29% | -2% | -3%
